Consider 63 molecules from PubChem BioAssay AID504332 (National Center for Advancing Translational Sciences (NCATS), 2011).

Among all 350,000 compounds or so, about 31,000 (8.9%) were called active. Entries that show only a call come without a potency. Roughly 15% stayed inconclusive and do not appear here. Calls follow the shape of the dose curve; as a rule, active = well fitted inhibition curve with a large enough effect; inconclusive = small, poorly fitted or top-dose-only effect; inactive = no such curve, though single readings can be large or run the other way. The sample as a whole holds a higher share of actives than the screen did.
Potency is read from the fitted curve at half-maximal effect.

Histone-lysine N-methyltransferase EHMT2 (Homo sapiens), sequence (Q96KQ7 913-1193 limits assumed): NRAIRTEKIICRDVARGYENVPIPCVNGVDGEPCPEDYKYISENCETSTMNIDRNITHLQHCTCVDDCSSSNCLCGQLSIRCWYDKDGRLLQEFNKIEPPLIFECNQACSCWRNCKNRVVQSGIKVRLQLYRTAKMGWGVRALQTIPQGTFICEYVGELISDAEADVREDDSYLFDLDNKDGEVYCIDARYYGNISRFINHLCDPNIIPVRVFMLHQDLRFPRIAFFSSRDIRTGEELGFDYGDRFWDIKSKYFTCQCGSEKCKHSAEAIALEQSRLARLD

This experiment deals with Histone-lysine N-methyltransferase EHMT2 (Homo sapiens) (UniProt Q96KQ7). As to the kind of experiment: qHTS Assay for Inhibitors of Histone Lysine Methyltransferase G9a. Also: nearly all actives have a fitted effect of over 75% in size. The settings on record: G9a H3K9 monomethylation, AlphaScreen, 2 h; series mostly up to 59 µM. A digest of the protocol:
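G9a (20 nM) was preincubated 15 min with compound, then reacted 2 h at room temperature with 500 nM biotin-H3K9 peptide and 20 µM SAM. Monomethyl-H3K9 detected by AlphaScreen using anti-H3K9me1 antibody.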
As to `Cc1ccc(S(=O)(=O)N2CCN(C(=O)c3ccccc3-c3nc4ccccc4s3)CC2)c(C)c1`, the Potency entry is “inactive”.
For `CC1(C)CC(=O)C(C=NCCN2CCN(C(=S)Nc3cccc(Cl)c3)CC2)=C(O)C1`, the activity, negative = inhibition is -2.18% [at 0.501 µM] (inactive).
Still for that read-out and setting: the value for `CCC1CCC2(CC1)NC(=O)N(CC(=O)Nc1ccc(OC)cc1)C2=O` (stereo not drawn) was 7.81% [at 0.501 µM] (inactive).
Consider `Cc1cccc(NC(=O)c2nc[nH]c2C(=O)NCC(=O)OCc2ccccc2)c1`, for which the Potency entry is “inactive”.
Take `COC(=O)c1ccccc1SC1CC(=O)N(c2cccc(C)c2)C1=O` (stereo not drawn): the Potency was 44.7 µM (active).
The same measure, in the same setting: the value for `CCOC(=O)c1c(NC(=O)NC(C)(C)C)sc2c1CCN(C)C2` was “inactive”; that for `COc1ccc(NC(=O)C2CCCN(S(=O)(=O)c3cccc4nonc34)C2)cc1Cl` (stereo not drawn) was “inactive”.
Same read-out and setting: the value for `CCn1c(=O)c(=O)n(CC)c2cc(N3CCCCC3)c(NC(=O)c3cccc(F)c3)cc21` was “inactive”.
The same measure, in the same setting: the value for `COC(=O)C1=C(C)NC(=O)/C1=C/c1ccc(CNS(=O)(=O)c2ccc(C)cc2)o1` was 50.1 µM (active).
As for `O=c1cc(-c2ccccc2)[nH]c2cc(F)ccc12`, the Potency entry was “inactive”.
As for `CC(=O)Nc1ccc(NC(=O)CSc2nnc(COc3ccccc3C)n2CC2CCCO2)cc1` (stereo not drawn), the activity, negative = inhibition is 7.69% [at 102 µM] (inactive).
`CC(C)NC(=S)N1CCN(S(C)(=O)=O)CC1`: the Potency entry was “inactive”.
Still for that read-out and setting: the value for `Cc1cccc(-n2ccnc2SCC(=O)Nc2cccc3ccccc23)c1C` was 12.6 µM (active); that for `COc1ccc(NC(=O)NCc2ccc3c(c2)OCO3)c(OC)c1` was “inactive”; that for `CCCOc1ccc(N/C=C/C(=O)C(C)(C)C)cc1` was “inactive”.
With `Cc1cc(C)c2nc(-c3ccco3)cc(C(=O)O)c2c1`, the Potency is 10 µM (active).
Still for that read-out and setting: the value for `COc1ccc(Cl)cc1NC(=O)C(C)Sc1nc2c(c(=O)[nH]1)CCCC2` (stereo not drawn) was “inactive”.
On the same count and under the same terms, the value for `O=C(NCc1cccnc1)C(=O)NCC(c1cccnc1)N1CCN(c2ccccc2)CC1` (stereo not drawn) was “inactive”.
With `O=C(Nc1ccc(O)c(-c2nc3ccccc3o2)c1)c1ccc(-c2cccc(Cl)c2)o1`, the Potency result is “inactive”.
The same measure, in the same setting: the value for `O=C(NCCc1c[nH]c2ccccc12)C1CCN(Cc2ccc(Br)cc2)CC1` was “inactive”; that for `CCC(=O)N1CCc2cc(CNS(=O)(=O)c3ccc(Br)s3)ccc21` was “inactive”.
On the same count and under the same terms, the value for `Cc1cccc(-n2ccnc2SCC(=O)Nc2cc(C(F)(F)F)ccc2Cl)c1` was 14.1 µM (active).
Still for that read-out and setting: the value for `CCOC(=O)[C@H]1[C@H]2COc3cc(OC)ccc3[C@@H]2N2C(=O)N(c3ccc(Br)cc3)C(=O)[C@@]12C` was “inactive”; that for `CCOC(=O)Cc1csc(NC(=O)Nc2ccccc2)n1` was “inactive”.
As for `COc1ccc(OC)c(-n2c(=S)[nH]c3cc(C(=O)N4CCCCC4)ccc3c2=O)c1`, the Potency result is “inactive”.
As for `Cc1ccc(S(=O)(=O)N2CCCCC2)cc1NC(=O)c1cccnc1`, the Potency entry is “inactive”.
On the same count and under the same terms, the value for `COc1cc(C(=O)N2CCN(c3ccc(Nc4ccc(C)cc4)nn3)CC2)cc(OC)c1OC` was “inactive”.
As for `CC1=CC2=NC(=O)/C(=C/c3coc4ccccc4c3=O)C(=N)N2O1`, the Potency is 44.7 µM (active).
On to `Cc1ccc(NC(=O)C(Cc2ccccc2)NS(=O)(=O)c2ccc3c(c2)oc(=O)n3C)cc1C` (stereo not drawn), for which the Potency entry is “inactive”.
Take `O=C(NCc1ccccc1)C(c1cccnc1)N(C(=O)c1csnn1)c1ccc(F)cc1` (stereo not drawn): the activity, negative = inhibition is 22.8% [at 102 µM] (inactive).
`CCn1c(C(C)NC(=O)c2ccc(C)cc2)n[nH]c1=S` (stereo not drawn): the Potency is 39.8 µM (active).
For the molecule `Cc1ccc(C)c(NC(=O)C2CCCN(S(=O)(=O)c3cn(C)cn3)C2)c1` (stereo not drawn), the Potency entry is “inactive”.
Still for that read-out and setting: the value for `c1ccc2cc(OCCN3CCCC3)ccc2c1` was 12.6 µM (active); that for `COc1ccc(CN2CCc3nc(Nc4ccccc4)ncc3C2)c(OC)c1OC` was “inactive”; that for `Cc1csc(=O)n1CC(=O)OCC(=O)N(CC(C)C)c1c(N)n(Cc2ccccc2)c(=O)[nH]c1=O` was “inactive”.
As for `Cc1ccccc1CN1CCC(C(=O)Nc2ccc(Oc3cccnc3)cc2)CC1`, the Potency result was “inactive”.
Same read-out and setting: the value for `O=C(CCc1ccccc1)NNc1ccc(F)cc1` was 31.6 µM (active); that for `CCc1ccc(-c2cc3c(=O)n(CC(=O)NCCCN4CCN(Cc5ccccc5)CC4)nc(C)n3n2)cc1` was “inactive”.
Turning to `CN(C)C(=O)c1nc2ccc(Cl)cn2c1CN1CCN(c2ncccn2)CC1`, the Potency entry was “inactive”.
Regarding `Cc1ccc(NC(=O)CN(C)C(=O)Cn2nnc(-c3ccccc3)n2)cc1`, the activity, negative = inhibition is 1.83% [at 102 µM] (inactive).
Turning to `CCC(C)N(C(=O)Cn1nc(C)c([N+](=O)[O-])c1C)C1CCS(=O)(=O)C1` (stereo not drawn), the activity, negative = inhibition is -29.5% [at 102 µM] (inactive).
`COCCN(C(=O)COC(=O)Cc1cccc(OC)c1)c1c(N)n(Cc2ccccc2)c(=O)[nH]c1=O`: the Potency result was “inactive”.
Still for that read-out and setting: the value for `Cc1ccc(S(=O)(=O)c2c(Nc3cccc(Cl)c3)sc(C(=O)c3ccc4c(c3)OCO4)c2N)cc1` was “inactive”; that for `N#Cc1nc(/C=C/c2ccc(F)cc2)oc1NC1CCCCC1` was “inactive”.
The same measure, in the same setting: the value for `CCc1cc2c(cc3c(=O)n(CC(=O)NCc4cccc(Cl)c4)nc(CC)n32)s1` was “inactive”.
Same read-out and setting: the value for `COc1cc(/C=N/NC(=O)c2cccnc2)ccc1OC(=O)c1cccc(Br)c1` was “inactive”.
Turning to `COc1ccc(C2C(C(C)=O)=C(O)C(=O)N2Cc2cccnc2)cc1` (stereo not drawn), the Potency was 20 µM (active).
The same measure, in the same setting: the value for `COc1ccc(CCNC(=O)c2cn(C)c3ccc(S(=O)(=O)N(C)C4CCCCC4)cc3c2=O)cc1OC` was “inactive”; that for `CCOc1ccc(NC(=O)CN(C)C(=O)c2cccc(S(=O)(=O)N3CCCC3)c2)cc1OCC` was “inactive”.
The same measure, in the same setting: the value for `CC(C)Cc1nnc(NC(=O)CCc2ccccc2)s1` was 35.5 µM (active).
On to `CCCC(=O)Nc1ccc(C(=O)NCCCn2ccnc2)cc1`, for which the Potency entry is “inactive”.
On the same count and under the same terms, the value for `C/C(=N\NC(=S)NCc1ccccc1)C1CCCCC1` was 35.5 µM (active); that for `O=C(CSc1nc(Nc2ccc(F)c(F)c2)c2ccccc2n1)c1ccc(Cl)cc1` was “inactive”.
Consider `COc1cccc(NC(=O)Nc2ccc3c(c2)N(C)C(=O)c2ccccc2S3)c1`, for which the Potency entry is “inactive”.
With `COC(=O)c1ccc(NC(=O)CSc2nnc(C3CC3)n2C)cc1`, the activity, negative = inhibition is 18.2% [at 102 µM] (inactive).
Same read-out and setting: the value for `COc1ccc(OC)c(NC(=O)CSc2nc3cccnc3n2C)c1` was -2.8% [at 12.7 µM] (inactive).
As to `Cc1ccc(NC(=O)CSc2nnc(-c3cnccn3)n2Cc2ccco2)cc1C`, the activity, negative = inhibition is 7.37% [at 12.7 µM] (inactive).
Consider `Cc1cccc(OCc2nnc(SCn3nnc4ccccc4c3=O)o2)c1`, for which the Potency result was “inactive”.
In the case of `CCOC(=O)c1scc(-c2ccc(C)cc2)c1S(=O)(=O)Nc1cc(C)ccc1C`, the Potency entry was “inactive”.
Regarding `Cc1ccc(C)c(N2CCN(S(=O)(=O)c3ccc4c(c3)C(C(C)C)C(=O)N4)CC2)c1` (stereo not drawn), the Potency result was “inactive”.
Still for that read-out and setting: the value for `Oc1c(C(c2ccco2)N2CCC3(CC2)OCCO3)sc2ncnn12` (stereo not drawn) was 35.5 µM (active).
The same measure, in the same setting: the value for `O=C(CC(n1cncn1)C(Cl)(Cl)Cl)c1ccc([N+](=O)[O-])cc1` (stereo not drawn) was 10 µM (active).
As for `CC(C)(C)c1ccc(C(=O)NCC(c2ccc(Cl)cc2)N2CCOCC2)cc1` (stereo not drawn), the Potency result is “inactive”.
